Experimental data as given in PubChem BioAssay AID2763 (National Center for Advancing Translational Sciences (NCATS), 2010).
Records with an inconclusive call do not appear. Where a call stands in place of a potency, no number is given. Activity calls are given as the source filed them. Calls come from the whole dose curve; as a rule, active = well fitted inhibition curve with a large enough effect; inconclusive = small, poorly fitted or top-dose-only effect, or effect the other way; inactive = no such curve, though single readings can be large or run the other way.

Assay: Concentration response confirmation VP16 counterscreen for inhibitors of ROR gamma transcriptional activity; note: nearly all actives have a fitted effect of over 70% in size
Conditions: Drosophila S2 Gal4-VP16 UAS-luciferase, luminescence, 20 h; series mostly up to 46.1 µM
Method in brief: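 Drosophila Schneider cells stably carrying Gal4-VP16 under metallothionein promoter plus UAS-Photinus luciferase. Compound preincubated 1 hr, then 700 uM copper sulfate induction for 20 hr at ambient temperature; luminescence read.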
Potency is the fitted concentration of half-maximal effect.

Row | SMILES | Potency
1 | COc1ccc(-c2c[n+]3c(n2-c2ccc(C)cc2)CCCCC3)cc1 | 3.53 µM (active)
2 | COc1ccc(OC)c(NC(=S)N(CCc2c(C)[nH]c3ccccc23)Cc2cccs2)c1 | inactive
3 | CCOc1cc(C)c(S(=O)(=O)NC2CCCCC2)cc1C | inactive
4 | Cc1nn(-c2cc(C)c3ccccc3n2)c2c1C1C(C2)C1(C)C (centres undefined) | 22.3 µM (active)
5 | CCn1nc(C)c(CN2CCC(n3nccc3NC(=O)c3ccc4c(c3)OCO4)CC2)c1C | inactive
6 | C=CCn1c(SCC(=O)c2ccc(OC)cc2)nnc1-c1cc2cccc(OC)c2o1 | inactive
7 | CCOC(=O)C(C(=O)OCC)C(C(=O)OCC)N1CCOCC1 (centres undefined) | 3.53 µM (active)
8 | Cc1ccc(OCCCC(=O)Nc2nc3ccccc3[nH]2)cc1 | inactive
9 | Cc1ccccc1NC(=O)CCN1CCN(C)CC1 | inactive
10 | O=C(NCC1CCCO1)C(C(=O)c1ccccc1)n1ccccc1=O (centres undefined) | inactive
11 | Cc1nc2c(-c3ccccc3)cnn2c(N)c1-c1ccccc1 | 11.2 µM (active)
12 | O=C(NC(=S)Nc1nc(-c2ccccc2)cs1)c1cncc(Br)c1 | 7.91 µM (active)
13 | CCn1cc(C(=O)O)c(=O)c2cnc(N3CCN(C(=S)NC(=O)c4ccccc4)CC3)nc21 | inactive
14 | O=C(c1cc(-c2ccc(Cl)cc2)n[nH]1)N1CCc2ccccc2C1 | inactive
15 | S=c1[nH]nc(-c2cc(-c3ccccn3)nc3ccccc23)o1 | inactive
16 | Cc1nn(-c2ccccc2)c(C)c1C(=O)Nc1nnc(-c2ccco2)o1 | 1.25 µM (active)
17 | COc1ccc(-c2cc(C(=O)NNC3=NCCC3)c3c(C)nn(-c4ccccc4)c3n2)cc1 | 2.5 µM (active)

Row | SMILES | Potency
18 | N=C1S/C(=C\c2ccco2)C(=O)N1c1nccs1 | 0.396 µM (active)
19 | O=S(=O)(NCc1ccccn1)C(F)(F)F | 25 µM (active)
20 | CN(Cc1nc2ccccc2c(=O)[nH]1)Cc1nc2ccsc2c(=O)[nH]1 | 4.99 µM (active)
21 | COc1ccc(C(=O)Nc2ccc(NC(=O)c3cccs3)cn2)cc1 | inactive
22 | Cc1ccc(OCCn2cc(C(=S)N3CCCC3)c3ccccc32)cc1C | 25 µM (active)
23 | COc1ccc(C(=O)Nc2nc3cc4c(cc3s2)OCCO4)c(OC)c1 | 0.223 µM (active)
24 | NC(=O)/C=C/C(=O)Nc1ccc(Cl)cc1 | 8.88 µM (active)
25 | CCOC(=O)c1oc2cccc(OCC(O)CNC(C)C)c2c1C (centres undefined) | inactive
26 | O=C(NC(=S)Nc1nc(-c2ccc(Br)cc2)cs1)c1cccnc1 | inactive
27 | COc1cccc(CNS(=O)(=O)c2ccc3c(c2)CCN3C(=O)C2CC2)c1 | inactive
28 | S=c1[nH]nc(-c2ccc(Cl)cc2Cl)n1-c1ccc2c(c1)OCCO2 | inactive
29 | CNc1cc(C(F)(F)F)nc(-c2ccccn2)n1 | 8.88 µM (active)
30 | COc1cc(CNS(=O)(=O)c2ccc3c(c2)CC(C)N3C(=O)C2CCC2)cc(OC)c1OC (centres undefined) | 9.96 µM (active)
31 | Cc1cc(C)c2[nH]c(C(=O)Nc3ccc4c(c3)OCO4)cc2c1 | inactive
32 | Cn1nnnc1NCc1ccccc1F | inactive
33 | COc1ccc(-c2cc(C(F)(F)F)nc(S(=O)(=O)CCCC(=O)Nc3cccnc3Cl)n2)cc1OC | 9.96 µM (active)
34 | CCN1C(=O)/C(=C/c2ccc(N3CCCC3)cc2)NC1=S | 9.96 µM (active)
